From PubChem BioAssay (NCI)
About 83,000 compounds went through this panel and 20% of them were active in at least one assay; those are over-represented in the sample as a whole.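 Growth was measured after 48 h exposure to one concentration of compound in 96-well plates. Values under 10 count as active.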 Activity calls are given as the source filed them.

What was measured:
Assay in all cases: NCI-60 one-dose screen, 48 h (100 = growth as untreated, 0 = no growth, -100 = all killed)
Details in all cases: 10 µM unless noted
SK-MEL-2 melanoma = test system: SK-MEL-2 melanoma
EKVX NSCLC = test system: EKVX NSCLC
UO-31 renal = test system: UO-31 renal
TK-10 renal = test system: TK-10 renal
ACHN renal = test system: ACHN renal
CAKI-1 renal = test system: CAKI-1 renal
A498 renal = test system: A498 renal
CCRF-CEM leukemia = test system: CCRF-CEM leukemia
MOLT-4 leukemia = test system: MOLT-4 leukemia
SN12C renal = test system: SN12C renal

Measured: growth

COC1=C(OC)C(=O)C(CCCCCCCCCCO)=C(C)C1=O
inactive: SK-MEL-2 melanoma 49.8% | EKVX NSCLC 89.8% | UO-31 renal 70.2% | TK-10 renal 112% | ACHN renal 60.5% | CAKI-1 renal 61% | A498 renal 103% | CCRF-CEM leukemia 29.1% | MOLT-4 leukemia 28.1%

Nc1nc(Nc2ccc([N+](=O)[O-])cc2O)nc(C(Cl)(Cl)Cl)n1
inactive: SK-MEL-2 melanoma 79% | EKVX NSCLC 106% | SN12C renal 80.6% | UO-31 renal 71.7% | TK-10 renal 92.4% | CAKI-1 renal 46.3% | CCRF-CEM leukemia 19.3%

COc1ccc(CNc2c3ccccc3nc3ccccc23)cc1OC
active: ACHN renal 4.11% | A498 renal -12.1%
inactive: SK-MEL-2 melanoma 38.6% | EKVX NSCLC 15.2% | UO-31 renal 12.1% | TK-10 renal 32.3% | CAKI-1 renal 10.5% | CCRF-CEM leukemia 30.5% | MOLT-4 leukemia 10.6%

CCOC(=O)C1=C(c2ccccc2)N=C2N(c3ccccc3)N=C(C(C)=O)N2C1c1ccc(Br)cc1 (stereo not given)
inactive: SK-MEL-2 melanoma 90.3% | EKVX NSCLC 93.9% | UO-31 renal 72.7% | TK-10 renal 109% | ACHN renal 93.3% | CAKI-1 renal 87.1% | A498 renal 42.9% | CCRF-CEM leukemia 87.7% | MOLT-4 leukemia 93.6%

Cc1nc2sc(C(=O)Nc3ccccc3)c(N)c2cc1C(O)c1ccccc1 (stereo not given)
active: A498 renal -8.48% | CCRF-CEM leukemia 6.36%
inactive: SK-MEL-2 melanoma 54.8% | EKVX NSCLC 51.5% | UO-31 renal 45.7% | TK-10 renal 59.3% | ACHN renal 34.4% | CAKI-1 renal 24.8% | MOLT-4 leukemia 15.1%

COc1ccc(N/N=C/c2ccc3c(c2)Sc2ccccc2N3C)cc1
inactive: SK-MEL-2 melanoma 98% | EKVX NSCLC 65.9% | UO-31 renal 42.1% | TK-10 renal 114% | ACHN renal 51.6% | CAKI-1 renal 26.2% | A498 renal 17.5% | CCRF-CEM leukemia 73.6% | MOLT-4 leukemia 38.8%

O=C(OCC(O)(CO)C(=O)NC12CC3CC(CC(C3)C1)C2)c1ccc(Cl)cc1 (stereo not given)
inactive: SK-MEL-2 melanoma 86.3% | EKVX NSCLC 103% | UO-31 renal 82.6% | TK-10 renal 85.3% | ACHN renal 102% | CAKI-1 renal 99% | CCRF-CEM leukemia 87.8% | MOLT-4 leukemia 83.8%

CCN1CCN(c2cc(C(=O)Nc3cccc(Nc4ccc5c(OC)cccc5n4)c3)cc(C(F)(F)F)c2)CC1
active: UO-31 renal -8.51% | CAKI-1 renal 6.06% | CCRF-CEM leukemia 6.94% | MOLT-4 leukemia -14.5%
inactive: SK-MEL-2 melanoma 65.3% | EKVX NSCLC 46.2% | TK-10 renal 36% | ACHN renal 12.5% | A498 renal 57.6%

CN1CCN(CCCNC(=O)c2c3c(n4ccccc24)C(=O)c2ncccc2C3=O)CC1
active: SK-MEL-2 melanoma 9.41% | ACHN renal 7.62% | CCRF-CEM leukemia -11.5% | MOLT-4 leukemia -35.1%
inactive: EKVX NSCLC 24% | UO-31 renal 32.2% | TK-10 renal 56.7% | CAKI-1 renal 75.4% | A498 renal 45.8%

O=C(/C=C/c1ccc(Cl)cc1)c1ccc(Nc2ccnc3cc(Cl)ccc23)cc1
inactive: SK-MEL-2 melanoma 54% | EKVX NSCLC 136% | UO-31 renal 65% | TK-10 renal 111% | ACHN renal 109% | CAKI-1 renal 76.3% | A498 renal 108% | MOLT-4 leukemia 43.4%
active: CCRF-CEM leukemia 3.01%

COc1ccc(Cn2cc(C(=O)N=Nc3c(O)[nH]c4ccc(Br)cc34)nn2)cc1
inactive: SK-MEL-2 melanoma 98.1% | EKVX NSCLC 106% | UO-31 renal 91.5% | TK-10 renal 97.6% | ACHN renal 110% | CAKI-1 renal 97.7% | A498 renal 97.1% | CCRF-CEM leukemia 92.5% | MOLT-4 leukemia 80.6%

CCCNNC(=O)c1ccc(CNC(=O)/C=C/c2ccccc2)cc1
active: TK-10 renal -0.401% [2.5 µM] | A498 renal -18.4% [2.5 µM]
inactive: SK-MEL-2 melanoma 45% [2.5 µM] | EKVX NSCLC 55.2% [2.5 µM] | UO-31 renal 22.4% [2.5 µM] | ACHN renal 10.1% [2.5 µM] | CAKI-1 renal 23.1% [2.5 µM] | CCRF-CEM leukemia 27.3% [2.5 µM] | MOLT-4 leukemia 15.3% [2.5 µM]

COc1ccc(/C=C\c2cc(OC)c(OC)c(OC)c2)cc1OCC(=O)Nc1nc2ccccc2s1
inactive: SK-MEL-2 melanoma 26.7% | EKVX NSCLC 55.8% | ACHN renal 16.9% | CAKI-1 renal 17.6% | A498 renal 25.1% | CCRF-CEM leukemia 35.3%
active: UO-31 renal 4.73% | TK-10 renal 4.64% | MOLT-4 leukemia 6.31%

O=C(Nc1ccc(Cl)cc1)C1=NCCCCN1
inactive: SK-MEL-2 melanoma 97.7% | EKVX NSCLC 80% | UO-31 renal 55.4% | TK-10 renal 90% | ACHN renal 59.1% | CAKI-1 renal 53.8% | A498 renal 98.6% | CCRF-CEM leukemia 89.2% | MOLT-4 leukemia 95.4%

Cc1ccc(C(F)(F)F)cc1N1CCN(C(=O)[C@H]2C[C@H]2c2ccc(C(F)(F)F)nc2)CC1
inactive: SK-MEL-2 melanoma 89.1% | EKVX NSCLC 90.7% | SN12C renal 92.6% | UO-31 renal 69% | TK-10 renal 96.4% | CAKI-1 renal 69.3% | CCRF-CEM leukemia 90.2% | MOLT-4 leukemia 73.2%

CS(=O)(=O)c1ccc(/C(=N/NC(N)=S)c2ccc(F)cc2)cc1
inactive: SK-MEL-2 melanoma 112% | EKVX NSCLC 92.5% | UO-31 renal 71.1% | TK-10 renal 115% | ACHN renal 100% | CAKI-1 renal 94.7% | A498 renal 82.2% | CCRF-CEM leukemia 92.9% | MOLT-4 leukemia 103%

COc1cc(C(=O)/C=C/c2c(-c3cccs3)nc3sc(C)cn23)cc(OC)c1OC
active: UO-31 renal -7.93% | TK-10 renal 8.26% | CAKI-1 renal -12.7% | A498 renal -15.7% | MOLT-4 leukemia -2.47%
inactive: SK-MEL-2 melanoma 13.1% | SN12C renal 29% | ACHN renal 12.7% | CCRF-CEM leukemia 19.5%

CCCCC#Cc1c(I)n(C2OC(CO[Si](C)(C)C(C)(C)C)C3OC(C)(C)OC32)c(=O)[nH]c1=O (stereo not given)
inactive: SK-MEL-2 melanoma 55.6% | SN12C renal 85.1% | UO-31 renal 56.1% | TK-10 renal 68.9% | CAKI-1 renal 74.4% | A498 renal 99.1%
active: CCRF-CEM leukemia 8.63% | MOLT-4 leukemia 4.72%

Oc1cccc2c1NCCC2
inactive: TK-10 renal 23.3% | ACHN renal 11.4% | CAKI-1 renal 15.6% | A498 renal 19.6% | CCRF-CEM leukemia 18.6% | MOLT-4 leukemia 28%
active: SK-MEL-2 melanoma -14.9% | UO-31 renal 6.25%
